± gives the standard deviation of the averaged measurements.
Key:
Assay in all cases: promoter activity interaction Z-score (Lux/OD deviation from empty-vector control); higher = stronger promoter induction by the compound
[1] = test system: E. coli BW25113 acrABp lux reporter
Outline: (§1)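 Low-copy luxCDABE promoter reporters were carried by E. coli BW25113, either wild type or lacking one of three genes, grown in 40 µl LB Lennox in 384-well plates at 37°C. Each compound was run at four 1:2 dilutions in biological duplicates, with OD600 and luminescence read every 30 min for 12 h. Integration used 0–8 h for wild type and 1–9 h for deletion strains, and wells under 10% of the median growth value were removed. Luminescence normalised to growth was fitted against a control, and the Z-transformed residual is the score.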

[2] = test system: E. coli BW25113 marRABp lux reporter
Outline: as §1

[3] = test system: E. coli BW25113 micFp lux reporter
Outline: as §1

[4] = test system: E. coli BW25113 ompFp lux reporter
Outline: as §1

[5] = test system: E. coli BW25113 robp lux reporter
Outline: as §1

[6] = test system: E. coli BW25113 soxSp lux reporter
Outline: as §1

[7] = test system: E. coli BW25113 tolCp lux reporter
Outline: as §1

[8] = 1.9 µg/ml, genetic background: wild type
[9] = 1.9 µg/ml, genetic background: ΔmarA
[10] = 1.9 µg/ml, genetic background: Δrob
[11] = 1.9 µg/ml, genetic background: ΔsoxS
[12] = 3.7 µg/ml, genetic background: wild type
[13] = 3.7 µg/ml, genetic background: ΔmarA
[14] = 3.7 µg/ml, genetic background: Δrob
[15] = 3.7 µg/ml, genetic background: ΔsoxS
[16] = 7.4 µg/ml, genetic background: wild type
[17] = 7.4 µg/ml, genetic background: ΔmarA
[18] = 7.4 µg/ml, genetic background: Δrob
[19] = 7.4 µg/ml, genetic background: ΔsoxS
[20] = 0.07 µg/ml, genetic background: wild type
[21] = 0.07 µg/ml, genetic background: ΔmarA
[22] = 0.07 µg/ml, genetic background: Δrob
[23] = 0.07 µg/ml, genetic background: ΔsoxS
[24] = 0.15 µg/ml, genetic background: wild type
[25] = 0.15 µg/ml, genetic background: ΔmarA
[26] = 0.15 µg/ml, genetic background: Δrob
[27] = 0.15 µg/ml, genetic background: ΔsoxS
[28] = 0.29 µg/ml, genetic background: wild type
[29] = 0.29 µg/ml, genetic background: ΔmarA
[30] = 0.29 µg/ml, genetic background: Δrob
[31] = 0.29 µg/ml, genetic background: ΔsoxS

CCCCCCCCCCCCC[N+](C)(C)Cc1ccccc1 [Benzalkonium]
promoter activity interaction Z-score [1, 8]: -0.513 ± 0.068 | promoter activity interaction Z-score [1, 9]: -0.237 ± 0.34 | promoter activity interaction Z-score [1, 10]: -0.388 ± 0.4 | promoter activity interaction Z-score [1, 11]: 0.294 ± 0.89 | promoter activity interaction Z-score [1, 12]: -0.16 ± 0.06 | promoter activity interaction Z-score [1, 13]: -0.795 ± 0.15 | promoter activity interaction Z-score [1, 14]: -0.554 ± 0.18 | promoter activity interaction Z-score [1, 15]: 0.231 ± 0.94 | promoter activity interaction Z-score [1, 16]: -0.426 ± 0.23 | promoter activity interaction Z-score [1, 17]: -0.878 ± 0.33 | promoter activity interaction Z-score [1, 18]: -0.727 ± 0.24 | promoter activity interaction Z-score [1, 19]: 0.0433 ± 0.71 | promoter activity interaction Z-score [2, 8]: -0.577 ± 0.068 | promoter activity interaction Z-score [2, 9]: 0.106 ± 0.047 | promoter activity interaction Z-score [2, 10]: -0.463 ± 0.11 | promoter activity interaction Z-score [2, 11]: -0.158 ± 0.0077 | promoter activity interaction Z-score [2, 12]: -0.168 ± 0.0038 | promoter activity interaction Z-score [2, 13]: -0.194 ± 0.23 | promoter activity interaction Z-score [2, 14]: -0.586 ± 0.14 | promoter activity interaction Z-score [2, 15]: -0.214 ± 0.035 | promoter activity interaction Z-score [2, 16]: -0.235 ± 0.61 | promoter activity interaction Z-score [2, 17]: -0.581 ± 0.057 | promoter activity interaction Z-score [2, 18]: -0.529 ± 0.065 | promoter activity interaction Z-score [2, 19]: -0.255 ± 0.23 | promoter activity interaction Z-score [3, 8]: -0.76 ± 0.023 | promoter activity interaction Z-score [3, 9]: 0.0652 ± 0.0013 | promoter activity interaction Z-score [3, 10]: 0.0861 ± 0.12 | promoter activity interaction Z-score [3, 11]: 0.559 ± 0.1 | promoter activity interaction Z-score [3, 12]: -0.0239 ± 0.31 | promoter activity interaction Z-score [3, 13]: 0.0187 ± 0.025 | promoter activity interaction Z-score [3, 14]: -0.0547 ± 0.088 | promoter activity interaction Z-score [3, 15]: 0.312 ± 0.19 | promoter activity interaction Z-score [3, 16]: -0.0221 ± 0.06 | promoter activity interaction Z-score [3, 17]: 0.112 ± 0.063 | promoter activity interaction Z-score [3, 18]: -0.178 ± 0.013 | promoter activity interaction Z-score [3, 19]: 0.584 ± 0.26 | promoter activity interaction Z-score [4, 8]: -0.908 ± 0.23 | promoter activity interaction Z-score [4, 9]: -0.356 ± 0.42 | promoter activity interaction Z-score [4, 10]: -1.25 ± 0.58 | promoter activity interaction Z-score [4, 11]: -0.386 ± 0.51 | promoter activity interaction Z-score [4, 12]: -0.513 ± 0.059 | promoter activity interaction Z-score [4, 13]: -0.652 ± 0.036 | promoter activity interaction Z-score [4, 14]: -1.38 ± 0.51 | promoter activity interaction Z-score [4, 15]: -0.498 ± 0.53 | promoter activity interaction Z-score [4, 16]: -0.731 ± 0.65 | promoter activity interaction Z-score [4, 17]: -1.05 ± 0.44 | promoter activity interaction Z-score [4, 18]: -1.75 ± 0.21 | promoter activity interaction Z-score [4, 19]: -0.339 ± 0.55 | promoter activity interaction Z-score [5, 8]: -1.53 ± 0.13 | promoter activity interaction Z-score [5, 9]: -0.233 ± 0.25 | promoter activity interaction Z-score [5, 10]: -0.222 ± 1.1 | promoter activity interaction Z-score [5, 11]: -0.27 ± 0.21 | promoter activity interaction Z-score [5, 12]: -0.668 ± 0.089 | promoter activity interaction Z-score [5, 13]: -0.453 ± 0.016 | promoter activity interaction Z-score [5, 14]: -0.648 ± 0.67 | promoter activity interaction Z-score [5, 15]: -0.627 ± 0.58 | promoter activity interaction Z-score [5, 16]: -0.364 ± 0.19 | promoter activity interaction Z-score [5, 17]: -0.432 ± 0.13 | promoter activity interaction Z-score [5, 18]: -0.777 ± 0.35 | promoter activity interaction Z-score [5, 19]: -0.0429 ± 0.032 | promoter activity interaction Z-score [6, 8]: -0.311 ± 0.12 | promoter activity interaction Z-score [6, 9]: 0.435 ± 0.12 | promoter activity interaction Z-score [6, 10]: 0.153 ± 0.081 | promoter activity interaction Z-score [6, 11]: 0.8 ± 0.97 | promoter activity interaction Z-score [6, 12]: -0.00893 ± 0.087 | promoter activity interaction Z-score [6, 13]: 0.517 ± 0.017 | promoter activity interaction Z-score [6, 14]: -0.0801 ± 0.15 | promoter activity interaction Z-score [6, 15]: 0.388 ± 0.66 | promoter activity interaction Z-score [6, 16]: -0.156 ± 0.16 | promoter activity interaction Z-score [6, 17]: 0.256 ± 0.12 | promoter activity interaction Z-score [6, 18]: -0.261 ± 0.034 | promoter activity interaction Z-score [6, 19]: 0.23 ± 0.41 | promoter activity interaction Z-score [7, 8]: -0.208 ± 0.53 | promoter activity interaction Z-score [7, 9]: 1.08 ± 0.12 | promoter activity interaction Z-score [7, 10]: 1.06 ± 0.98 | promoter activity interaction Z-score [7, 11]: 0.966 ± 0.54 | promoter activity interaction Z-score [7, 12]: -0.106 ± 0.92 | promoter activity interaction Z-score [7, 13]: 1.89 ± 1.1 | promoter activity interaction Z-score [7, 14]: -0.289 ± 0.39 | promoter activity interaction Z-score [7, 15]: 0.246 ± 0.11 | promoter activity interaction Z-score [7, 16]: 0.0455 ± 1.8 | promoter activity interaction Z-score [7, 17]: 0.506 ± 0.55 | promoter activity interaction Z-score [7, 18]: -0.0996 ± 0.22 | promoter activity interaction Z-score [7, 19]: 1.32 ± 2 | promoter activity interaction Z-score ([7]; 14.9 µg/ml, genetic background: ΔsoxS): 1.08 ± 0.5

NCC[C@H](O)C(=O)N[C@@H]1C[C@H](N)[C@@H](O[C@H]2O[C@H](CN)[C@@H](O)[C@H](O)[C@H]2O)[C@H](O)[C@H]1O[C@H]1O[C@H](CO)[C@@H](O)[C@H](N)[C@H]1O [Amikacin]
promoter activity interaction Z-score [1, 20]: -0.0946 ± 0.19 | promoter activity interaction Z-score [1, 21]: -0.446 ± 0.067 | promoter activity interaction Z-score [1, 22]: -0.0638 ± 0.15 | promoter activity interaction Z-score [1, 23]: 0.407 ± 0.79 | promoter activity interaction Z-score [1, 24]: -0.184 ± 0.091 | promoter activity interaction Z-score [1, 25]: 0.671 ± 0.15 | promoter activity interaction Z-score [1, 26]: 0.0534 ± 0.092 | promoter activity interaction Z-score [1, 27]: 0.0811 ± 0.13 | promoter activity interaction Z-score [1, 28]: 0.115 ± 0.19 | promoter activity interaction Z-score [1, 29]: -0.213 ± 0.41 | promoter activity interaction Z-score [1, 30]: 0.174 ± 0.22 | promoter activity interaction Z-score [1, 31]: 0.725 ± 0.52 | promoter activity interaction Z-score [3, 20]: 0.278 ± 0.0046 | promoter activity interaction Z-score [3, 21]: -0.0226 ± 0.005 | promoter activity interaction Z-score [3, 22]: 0.217 ± 0.22 | promoter activity interaction Z-score [3, 23]: 0.0839 ± 0.14 | promoter activity interaction Z-score [3, 24]: 0.512 ± 0.097 | promoter activity interaction Z-score [3, 25]: -0.00684 ± 0.057 | promoter activity interaction Z-score [3, 26]: 0.12 ± 0.33 | promoter activity interaction Z-score [3, 27]: 0.119 ± 0.33 | promoter activity interaction Z-score [3, 28]: -0.0466 ± 0.17 | promoter activity interaction Z-score [3, 29]: -0.0853 ± 0.18 | promoter activity interaction Z-score [3, 30]: 0.176 ± 0.21 | promoter activity interaction Z-score [3, 31]: 0.577 ± 0.056 | promoter activity interaction Z-score [4, 20]: 0.0689 ± 0.025 | promoter activity interaction Z-score [4, 21]: -0.0472 ± 0.084 | promoter activity interaction Z-score [4, 22]: -0.503 ± 0.43 | promoter activity interaction Z-score [4, 23]: 0.197 ± 1.1 | promoter activity interaction Z-score [4, 24]: 0.165 ± 0.46 | promoter activity interaction Z-score [4, 25]: -0.0471 ± 0.24 | promoter activity interaction Z-score [4, 26]: -0.472 ± 0.32 | promoter activity interaction Z-score [4, 27]: -0.668 ± 0.2 | promoter activity interaction Z-score [4, 28]: 0.00226 ± 0.33 | promoter activity interaction Z-score [4, 29]: -0.365 ± 0.65 | promoter activity interaction Z-score [4, 30]: -0.428 ± 0.22 | promoter activity interaction Z-score [4, 31]: -0.0742 ± 0.3 | promoter activity interaction Z-score [5, 20]: 0.19 ± 0.2 | promoter activity interaction Z-score [5, 21]: -0.331 ± 0.085 | promoter activity interaction Z-score [5, 22]: 0.0353 ± 0.83 | promoter activity interaction Z-score [5, 23]: -0.155 ± 0.68 | promoter activity interaction Z-score [5, 24]: 0.0679 ± 0.58 | promoter activity interaction Z-score [5, 25]: -0.461 ± 0.45 | promoter activity interaction Z-score [5, 26]: -0.248 ± 0.33 | promoter activity interaction Z-score [5, 27]: -0.642 ± 0.14 | promoter activity interaction Z-score [5, 28]: -0.115 ± 0.051 | promoter activity interaction Z-score [5, 29]: 0.598 ± 0.21 | promoter activity interaction Z-score [5, 30]: -1.2 ± 0.31 | promoter activity interaction Z-score [5, 31]: -0.0862 ± 0.53 | promoter activity interaction Z-score [6, 20]: 0.354 ± 0.11 | promoter activity interaction Z-score [6, 21]: 0.016 ± 0.15 | promoter activity interaction Z-score [6, 22]: 0.176 ± 0.043 | promoter activity interaction Z-score [6, 23]: 0.0385 ± 0.3 | promoter activity interaction Z-score [6, 24]: 0.336 ± 0.13 | promoter activity interaction Z-score [6, 25]: 0.137 ± 0.1 | promoter activity interaction Z-score [6, 26]: 0.346 ± 0.51 | promoter activity interaction Z-score [6, 27]: -0.156 ± 0.15 | promoter activity interaction Z-score [6, 28]: 0.219 ± 0.2 | promoter activity interaction Z-score [6, 29]: -0.031 ± 0.32 | promoter activity interaction Z-score [6, 30]: -0.131 ± 0.29 | promoter activity interaction Z-score [6, 31]: 0.0937 ± 0.57 | promoter activity interaction Z-score [7, 20]: -0.282 ± 0.25 | promoter activity interaction Z-score [7, 21]: -0.355 ± 0.29 | promoter activity interaction Z-score [7, 22]: 1.45 ± 1.6 | promoter activity interaction Z-score [7, 23]: 1.15 ± 0.34 | promoter activity interaction Z-score [7, 24]: 0.0971 ± 0.8 | promoter activity interaction Z-score [7, 25]: 0.793 ± 0.15 | promoter activity interaction Z-score [7, 26]: 0.637 ± 0.84 | promoter activity interaction Z-score [7, 27]: -0.668 ± 0.34 | promoter activity interaction Z-score [7, 28]: 1.16 ± 1.8 | promoter activity interaction Z-score [7, 29]: -0.226 ± 1.1 | promoter activity interaction Z-score [7, 30]: 1.53 ± 1.6 | promoter activity interaction Z-score [7, 31]: 1.21 ± 0.019
